The list is not random: actives were taken first. Their share in the collection is about 19%.
HT1080NT lethal: kills 2HG-producing HT-1080-NT fibrosarcoma cells; 360,000 compounds, 1.6% hits; Potency, µM (titrated, usually from 46.1 µM), usual class: cytotoxic; HT-1080-NT fibrosarcoma viability, CellTiter-Glo ATP luminescence, 48 h;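 note: NT is the 2HG producing partner of a matched IDH1 knockdown line; nearly all actives have a fitted effect of over 55% in size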
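Read-out is CellTiter-Glo luminescence after 10 minutes at room temperature, following 48 hours' compound treatment of HT-1080-NT cells (750 cells/well, RPMI, 5% FBS, 37 degrees C).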
HT1080 IDH1KD tx: toxicity to HT-1080 IDH1 knockdown cells (counter line); HT-1080 IDH1 knockdown viability, ATP luminescence, 48 h; Potency, µM (highest dose often 46.1 µM), most hits filed as cytotoxic; 360,000 compounds, 2% hits
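Assay cells: HT-1080 with IDH1 knockdown, 750 per well, RPMI/5% FBS. Exposure: 48 h at 37 °C following 2 h pre-incubation. Read: CellTiter-Glo luminescence; fitted concentration-response, curve class assigned.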
TDP1 cell noCPT: qHTS for Inhibitors of human tyrosyl-DNA phosphodiesterase 1 (TDP1): qHTS in cells in absence of CPT; DT40 Tdp1-/- hTDP1 cells, no CPT, ATP luminescence, 48 h; Potency, µM (titrated, usually from 46.2 µM), hits mostly inhibitors; 420,000 compounds, 15% hits; AID 686978, 2013; note: nearly all actives have a fitted effect of over 55% in size
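Growth kinetics read by CellTiter-Glo luminescence after ≥48 hr at 37 °C. Cells: DT40 Tdp1-/- stably carrying human TDP1, 400 per well, compound exposure in the absence of CPT (DMSO vehicle).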
IL-1B inflam inh: inflammasome signaling inhibition, IL-1 beta readout; 360,000 compounds, 4.7% hits; THP-1 LPS/ATP IL-1B secretion, AlphaLISA, 16 h; stronger effect = lower value; AID 743279; activity change, % at 57.5 µM; in the data active = activity change below about -50%; inconclusive = mostly about -30% to -49%
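THP-1 cells pretreated 1 hr with compounds (up to 57.5 uM final), then stimulated with LPS (250 ng/mL final) plus ATP (1.25 mM final); secreted IL-1B measured by AlphaLISA after 16 hr, decreased signal indicating inhibition.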
TDP1 cell CPT: DT40-hTDP1 cell growth loss with CPT; chicken DT40 Tdp1-/-;hTDP1 cells + 20 nM CPT, ATP luminescence, 48 h; AID 686979; 420,000 compounds, 12% hits; Potency, µM (series often up to 46.2 µM), hits mostly inhibitors; note: nearly all actives have a fitted effect of over 55% in size
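Chicken DT40 Tdp1-/- cells stably complemented with human TDP1 were seeded at 400 cells/well in medium containing 20 nM camptothecin, exposed to pin-transferred compounds, and grown at 37 °C for at least 48 hr. Viability was read as ATP luminescence.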
Of the large screens only hits and unclear results are named; the others gave an inactive call; ! = not confirmed by another sample. Unless noted, calls come from the whole dose curve; as a rule, active = well fitted curve in the direction sought with a large enough effect; inconclusive = small, poorly fitted or top-dose-only effect, or another doubt; inactive = no such curve, though single readings can be large; an effect the other way counts as inactive or inconclusive.

CC1CCN(CC(=O)Nc2cccc(Cl)c2)CC1	TDP1 cell CPT inconclusive
COc1ccc(NCc2cc3cc4c(cc3n(CC(=O)Nc3ccccc3)c2=O)OCO4)cc1	TDP1 cell noCPT 4.1µM, TDP1 cell CPT 5.2µM (no result: HT1080NT lethal, HT1080 IDH1KD tx, IL-1B inflam inh)
CCOC(=O)c1ccc(NC(=O)CC2C(=O)N(c3ccc(F)cc3)C(=O)N2Cc2ccc(C)cc2)cc1 (stereo not drawn)	TDP1 cell noCPT inconclusive, TDP1 cell CPT 16µM (no result: HT1080NT lethal, HT1080 IDH1KD tx, IL-1B inflam inh)
CC1(C)CC(=O)c2c(O)cc(OCC(=O)Nc3ccc(CCO)cc3)cc2O1	TDP1 cell noCPT 21µM, TDP1 cell CPT 15µM
CC(C)(C)C1CCN2CCC[C@](c3ccccc3)(C1)[C@@]21CO1 (stereo partly drawn)	TDP1 cell noCPT inconclusive, IL-1B inflam inh inconclusive, TDP1 cell CPT inconclusive
FC(F)(F)c1nnc(-c2ccccc2)nc1N1CCOCC1	none
C#CCNC(=O)C1=C[C@H](c2ccc(Br)cc2)[C@@H](CCCO)[C@H](OCC)O1	TDP1 cell noCPT 13µM, TDP1 cell CPT inconclusive
COc1ccccc1NC(=O)c1cc(S(=O)(=O)N2CCc3ccccc32)ccc1F	TDP1 cell noCPT inconclusive, TDP1 cell CPT 18µM
COc1cc(C(=O)Nc2sc3c(c2C#N)CCCC3)c(Br)c(OC)c1OC	TDP1 cell noCPT 3.3µM, TDP1 cell CPT inconclusive (no result: HT1080NT lethal, HT1080 IDH1KD tx, IL-1B inflam inh)
CCN(CC)C(=O)[C@H]1C[C@H](CC(=O)NCCCOC)C(=O)N2CCc3c([nH]c4cc(-c5ccco5)ccc34)[C@]12C	TDP1 cell noCPT 18.4µM, TDP1 cell CPT 14.6µM
Cc1ccc2nc3c(c(Nc4cccc(O)c4)c2c1)CCC3	HT1080NT lethal 18µM, HT1080 IDH1KD tx inconclusive, TDP1 cell noCPT inconclusive, TDP1 cell CPT inconclusive
COCC(C)N=C1SCCN1Cc1ccccc1 (stereo not drawn)	none
Cc1ccc(NCSc2ccc(Cl)cc2)cc1	TDP1 cell noCPT inconclusive, IL-1B inflam inh inconclusive, TDP1 cell CPT inconclusive
COc1ccc(C(CNC(=O)C(CCSC)NC(=O)c2ccccc2Cl)N2CCCCC2)cc1 (stereo not drawn)	none
CCn1c(CNC(=O)C2CCCCC2)cc2cc(C)ccc21	TDP1 cell noCPT inconclusive
O=C(CSC1=Nc2ccccc2N=C(c2ccc(F)cc2)C1)NCc1ccc(Cl)cc1	TDP1 cell noCPT inconclusive, TDP1 cell CPT 21µM (no result: HT1080NT lethal, HT1080 IDH1KD tx, IL-1B inflam inh)
CCN(CC)CC(=O)N1c2ccccc2Oc2c(c(=O)n(C)c(=O)n2C)C1c1cccc([N+](=O)[O-])c1 (stereo not drawn)	none
CC(=O)N1CCN(c2ccccc2NC(=O)c2ccco2)CC1	none
O=C(Nc1ccnn1C1CCN(Cc2cc(Cl)ccc2O)CC1)C1CC1	TDP1 cell CPT inconclusive
COc1ccc(C)cc1NC(=O)C(Sc1nnc(-c2ccncc2)n1-c1ccc(Cl)cc1)c1ccccc1 (stereo not drawn)	HT1080 IDH1KD tx inconclusive, TDP1 cell noCPT 16µM, IL-1B inflam inh -59, TDP1 cell CPT inconclusive
CCCOc1ccc(C(=O)Nc2ccc3nn(-c4ccc(OC)c(Cl)c4)nc3c2)cc1	TDP1 cell noCPT inconclusive (no result: HT1080NT lethal, HT1080 IDH1KD tx, IL-1B inflam inh)
COc1cccc(C(=O)NNC(=O)c2ccccc2)c1	none
N#Cc1cnc2nc(SCc3ccccc3)nn2c1	TDP1 cell noCPT inconclusive, IL-1B inflam inh -70
Cc1ccc(N(C(=O)c2ccco2)C(C(=O)NC2CCCC2)c2ccco2)c(C)c1 (stereo not drawn)	TDP1 cell noCPT inconclusive
Cc1ncc(C)c2c([N+](=O)[O-])cccc12	TDP1 cell noCPT 23µM, IL-1B inflam inh inconclusive
CCOCCCNC(=O)C(NC(=O)CC1NC(=O)NC1=O)c1ccc(Cl)cc1 (stereo not drawn)	none
COc1cc2c(cc1OC)/C(=C/c1ccc(Cl)cc1)C(=O)OC2	HT1080NT lethal inconclusive, HT1080 IDH1KD tx inconclusive, TDP1 cell noCPT inconclusive, IL-1B inflam inh -81, TDP1 cell CPT inconclusive

Screening data as filed in PubChem BioAssay.
